G9a block: qHTS Assay for Inhibitors of Histone Lysine Methyltransferase G9a; actives 8.8% (n = 350,000); G9a H3K9 monomethylation, AlphaScreen, 2 h; Potency, µM (top dose mostly 102 µM), actives largely listed as inhibitors; AID 504332, 2011; note: nearly all actives have a fitted effect of over 75% in size
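Chemiluminescent proximity detection of H3K9 monomethylation, read after 10 min bead incubation in the dark. Reaction: 20 nM G9a, 500 nM biotin-H3K9 peptide, 20 uM SAM cofactor, 2 h, room temperature, following 15 min enzyme-compound preincubation.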
JMJD2A Tudor inh: qHTS Assay for Inhibitors of JMJD2A-Tudor Domain | AlphaScreen JMJD2A-Tudor / H3K4me3 peptide binding | Potency, µM (series often up to 114 µM), most hits filed as inhibitors | AID 504339, 2011 | actives 4.4% (n = 390,000) | Lysine-specific demethylase 4A (Homo sapiens), O75164; note: nearly all actives have a fitted effect of over 50% in size
CtBP-E1A blk: qHTS Assay for Inhibitors of the CtBP/E1A Interaction | CtBP / adenovirus E1A interaction (AlphaScreen) | AlphaScreen GST-E1A/His-CtBP binding, 1536-well; hits give low values | activity change, % (concentration not given with the values) | actives 0.49% (n = 340,000) | AID 651724, 2012; in the data active = activity change below about -65%; inconclusive = mostly about -30% to -63%
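Protein mix (5X: 125 nM each GST-E1A, His-CtBP) was incubated with pinned compound 2 h at 37 deg C in dark, in 50 mM Tris pH 8.0 buffer with 300 mM NaCl. Glutathione donor and nickel acceptor beads followed; AlphaScreen signal read after 1 h.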
Six1-Eya2 inh: qHTS Assay for Inhibitors of the Six1/Eya2 Interaction; Homeobox protein SIX1 (Homo sapiens) + Protein phosphatase EYA2 (Homo sapiens), …; AlphaScreen GST-Six1/His-Eya2 binding, biochemical; hits give low values; activity change, % (no concentration beside the values); actives 0.56% (n = 360,000); AID 651725, 2012; in the data active = activity change below about -65%; inconclusive = mostly about -30% to -63%
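Six1/Eya2 binding was read as AlphaScreen signal after compounds were pinned into GST-Six1 plus His-tagged Eya2 (5X stock 250/500 nM) in pH 8.0 Tris/NaCl/TCEP buffer, beads added, then incubated 1 h, 37 C, dark.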
BAZ2B inh: qHTS Assay for Inhibitors of BAZ2B | Bromodomain adjacent to zinc finger domain protein 2B (Homo sapiens), Q9UIF8 | actives 4.4% (n = 360,000) | AlphaScreen BAZ2B-H3K14Ac peptide displacement | Potency, µM (titrated, usually from 114 µM), most hits filed as inhibitors; note: nearly all actives have a fitted effect of over 60% in size
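BAZ2B 50 nM plus b-H3(5-23)K14Ac 50 nM, PBS pH 7.4/0.01% Tween-20, 30 min RT; compound added (max 110 uM), 30 min RT; streptavidin donor/Ni-chelate acceptor beads 10 ug/mL final, 20 min dark; AlphaScreen read.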
HP1b chromo inh: HTS for Inhibitors of HP1-beta Chromodomain Interactions with Methylated Histone Tails | actives 0.56% (n = 390,000) | Potency, µM (doses to about 114 µM), usual class: inhibitors | Chromobox protein homolog 1 (Homo sapiens), P83916 | AID 540317, 2011 | AlphaScreen HP1-beta / biotin-H3K9me3 peptide binding; note: nearly all actives have a fitted effect of over 70% in size
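HP1-beta protein (50 nM final) preincubated 30 min at room temperature with biotinylated H3(1-18)K9me3 peptide (50 nM) in PBS pH 7.4, 0.01% Tween-20, then compound added for 30 min. AlphaScreen streptavidin donor/nickel chelate acceptor beads (10 ug/mL final), 30 min dark, luminescence read.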
Hits are given with their value; [ ] = remark or other dose. An excerpt weighted towards active compounds, which were near 10% of everything screened. Unless noted, calls come from the whole dose curve; as a rule, active = well fitted inhibition curve with a large enough effect; inconclusive = small, poorly fitted or top-dose-only effect; inactive = no such curve, though single readings can be large or run the other way.

What do the screens show for `CCCCn1c(-c2cccnc2)nc2cc3[nH]c(=O)c(C(C)C)nc3cc21`?
G9a block: inconclusive; JMJD2A Tudor inh: inactive; CtBP-E1A blk: inactive; Six1-Eya2 inh: inactive; BAZ2B inh: inactive; HP1b chromo inh: inactive

Results for N#CC1=C2SCN(Cc3ccco3)CN2C(=O)CC1c1c(F)cccc1Cl (centres undefined) ?
G9a block: 1.6µM; JMJD2A Tudor inh: 14µM; CtBP-E1A blk: inactive; Six1-Eya2 inh: inactive; BAZ2B inh: inactive; HP1b chromo inh: inconclusive

What do the screens show for `Cc1ccccc1NC(=O)CSc1[nH]c(=O)cc(C)c1C#N`?
G9a block: 14µM; JMJD2A Tudor inh: inactive; CtBP-E1A blk: inactive; Six1-Eya2 inh: inactive; BAZ2B inh: inactive; HP1b chromo inh: inactive

What do the screens show for `O=C(CSc1nc2ccccc2o1)Nc1nc2ccc(Br)cc2s1`?
G9a block: 44.7µM; JMJD2A Tudor inh: inactive[11.4 µM]; CtBP-E1A blk: inactive; Six1-Eya2 inh: inactive; BAZ2B inh: inactive; HP1b chromo inh: inactive

How did CN1CC=C2C(C#N)=C(N)C(C#N)(C#N)[C@H](c3ccoc3)[C@H]2C1 do in these assays?
G9a block: 39.8µM; JMJD2A Tudor inh: inactive; CtBP-E1A blk: inconclusive; Six1-Eya2 inh: inconclusive; BAZ2B inh: inactive; HP1b chromo inh: inactive

What do the screens show for `Cc1cc(Cl)cc(C)c1OCCCCCn1ccnc1`?
G9a block: inconclusive; JMJD2A Tudor inh: inconclusive; CtBP-E1A blk: inactive; Six1-Eya2 inh: inactive; BAZ2B inh: 32µM; HP1b chromo inh: inactive

Results for CCN(CC)CCOc1c(C)cccc1Cl ?
G9a block: inactive; JMJD2A Tudor inh: inactive; CtBP-E1A blk: inactive; Six1-Eya2 inh: inactive; BAZ2B inh: 79µM; HP1b chromo inh: inactive

How did O=C(OCCCCN1C(=O)c2ccccc2C1=O)c1n[nH]c2ccccc12 do in these assays?
G9a block: 50µM; JMJD2A Tudor inh: inconclusive; CtBP-E1A blk: inactive; Six1-Eya2 inh: inactive; BAZ2B inh: inactive; HP1b chromo inh: inactive

How did S=C(NCCCN(Cc1ccc(Cl)cc1)c1ccc(Br)cn1)NCc1ccc2nc[nH]c2c1 do in these assays?
JMJD2A Tudor inh: 50.1µM; HP1b chromo inh: inactive

What do the screens show for `O=C(O)c1ccc2c(c1)OCCOCCOCCOCCOCCO2`?
G9a block: inactive; JMJD2A Tudor inh: inactive; CtBP-E1A blk: inactive; Six1-Eya2 inh: inactive; BAZ2B inh: inactive; HP1b chromo inh: inactive

Results for CCCCCCCCCOC(=O)CNc1nc(C#N)nc(NCC(=O)OCCCCCCCCC)n1 ?
JMJD2A Tudor inh: inactive; HP1b chromo inh: inactive

Results for COc1ccc(C2Nc3ccccc3C(=O)N2CCCN(C)C)cc1COc1ccc(NC(C)=O)cc1 (centres undefined) ?
JMJD2A Tudor inh: 79µM

How did COC(=O)c1ccc(N2CCCCC2)c(NS(=O)(=O)c2ccc(C)cc2)c1 do in these assays?
G9a block: inactive; JMJD2A Tudor inh: inactive; CtBP-E1A blk: inactive; Six1-Eya2 inh: inactive; BAZ2B inh: inactive; HP1b chromo inh: inactive

Results for S=C(NCCCc1cnc[nH]1)NCCCN(Cc1ccc(Cl)cc1)c1cc(-c2ccccc2)ccn1 ?
JMJD2A Tudor inh: 56.2µM; HP1b chromo inh: inconclusive

Results for COc1ccc(C2=Nn3c(nnc3-c3ccccc3C)SC2)cc1OC ?
JMJD2A Tudor inh: inactive

What do the screens show for `C=CCC(CC=C)(CNC(=O)C(=O)Nc1cc(C)ccc1OC)c1ccc(OC)c(OC)c1`?
G9a block: inactive; JMJD2A Tudor inh: inactive; BAZ2B inh: inactive; HP1b chromo inh: inactive

Results for Cc1cc(Cl)ccc1NC(=O)CSc1nc2c(c(=O)[nH]1)CCC2 ?
G9a block: inconclusive; JMJD2A Tudor inh: inactive; BAZ2B inh: inactive; HP1b chromo inh: inactive

How did Cc1noc2ncnc(N3CCN(c4ccccc4F)CC3)c12 do in these assays?
G9a block: inactive; JMJD2A Tudor inh: inactive; BAZ2B inh: inactive; HP1b chromo inh: inactive

Results for O=C(CSc1nnc(-c2cccnc2)n1Cc1ccco1)c1ccc2ccccc2c1 ?
G9a block: 50µM; JMJD2A Tudor inh: inactive; CtBP-E1A blk: inactive; Six1-Eya2 inh: inactive; BAZ2B inh: inactive; HP1b chromo inh: inactive

What do the screens show for `CCCCOc1ccc(-c2nc(=S)[nH][nH]2)cc1`?
G9a block: 1.3µM; JMJD2A Tudor inh: inactive; CtBP-E1A blk: inactive; Six1-Eya2 inh: inactive; BAZ2B inh: inactive; HP1b chromo inh: inactive

Results for CC1=C(C(=O)Nc2ccccc2)C(c2ccncc2)C(C#N)=C(SCC(=O)Nc2ccccc2)N1 (centres undefined) ?
G9a block: 28.2µM; JMJD2A Tudor inh: inactive; CtBP-E1A blk: inactive; Six1-Eya2 inh: inactive; BAZ2B inh: inactive; HP1b chromo inh: inactive

Results for CN(C)c1ccc(-c2noc(C3CC(=O)N(c4ccc5c(c4)OCCO5)C3)n2)cc1 (centres undefined) ?
G9a block: inactive; JMJD2A Tudor inh: inactive; BAZ2B inh: inactive; HP1b chromo inh: inactive

What do the screens show for `COc1ccc(S(=O)(=O)N2CCOC23CCN(S(=O)(=O)c2cc(F)ccc2F)CC3)cc1`?
G9a block: inactive; JMJD2A Tudor inh: inactive; CtBP-E1A blk: inactive; Six1-Eya2 inh: -69; BAZ2B inh: inactive; HP1b chromo inh: inactive

How did C/C(=N\NC(N)=S)C1C2C3CC4C5CC(C42)C1C53 (centres undefined) do in these assays?
G9a block: 39.8µM; JMJD2A Tudor inh: inactive; CtBP-E1A blk: inactive; Six1-Eya2 inh: inactive; BAZ2B inh: inactive; HP1b chromo inh: inactive

How did CC(C)c1nnc(NC(=O)CCS(=O)(=O)c2ccccc2)s1 do in these assays?
G9a block: inconclusive; JMJD2A Tudor inh: inactive; CtBP-E1A blk: inactive; Six1-Eya2 inh: inactive; BAZ2B inh: inconclusive; HP1b chromo inh: inactive

Results for CC(=O)Nc1ccc(S(=O)(=O)N2CCN(C(C)CCc3ccccc3)CC2)cc1 (centres undefined) ?
G9a block: 7.1µM; JMJD2A Tudor inh: 1µM; CtBP-E1A blk: inactive; Six1-Eya2 inh: inactive; BAZ2B inh: 50µM; HP1b chromo inh: inconclusive
